PMC13494018

B1: design_376_bf9d4634-8475-4fdb-a175-1db49a23bdcd_2064_dldesign_0_cycle1_af2pred (protein)
chain: SEKEEIIKRAKEVAERARKVAAEAKEIGPAALPVLNKATEARALANAARDLAEAGGNLEVAKEVLKEAEELLKKAEEELKKLKKE
B2: design_596_3e5f537c-0703-45f0-993f-ff416531349a_1683_dldesign_0_cycle1_af2pred (protein)
chain: EEEKRREAAERLRELAKKALEDVENAPEYLEEAAREAEKVGDYTTAVLLEQLAEDVRKASPEEAVKFVRAGAERALRSAERLL
B3: design_376_bf9d4634-8475-4fdb-a175-1db49a23bdcd_2333_dldesign_0_cycle1_af2pred (protein)
chain: SEIAEKLAEWAEKAKASTREEAKAILDELLADEETKEYAELALEIVKDIAGEDAPAEAIGLALRIASDAAEA
B4: design_596_3e5f537c-0703-45f0-993f-ff416531349a_1686_dldesign_0_cycle1_af2pred (protein)
chain: MDEEIKKKAIEIAQKALEAAAEYEAKAIRTGDEESKKKAEELRELAKKIREALKEGNIEEAKKYAEKAKKLIEEA
B5: design_596_3e5f537c-0703-45f0-993f-ff416531349a_533_dldesign_0_cycle1_af2pred (protein)
chain: SAITEQNKKEALAERAKHVGEAAVKQAKAHAGDVAYIEKLQKQALEAGKKANEEGKKAAEAAAKEIAKIAAQAKAAK
B6: design_376_bf9d4634-8475-4fdb-a175-1db49a23bdcd_2270_dldesign_0_cycle1_af2pred (protein)
chain: SMAREKARKESEELRELVKKAREIAKEAKEKAKEKGPEAQKIAKEAAKEAAKAVWYFPDKEKSEKALQKAEELLKEI
B7: design_596_3e5f537c-0703-45f0-993f-ff416531349a_778_dldesign_0_cycle1_af2pred (protein)
chain: AAAEEEKEQKEKLEEVKELAKKMVEEVKEYAKKTTVEEAKKYLDEKKKELFKYAREKVGYEGVEEAVEAYGEARTAILKLEKN
B8: design_596_3e5f537c-0703-45f0-993f-ff416531349a_1052_dldesign_0_cycle1_af2pred (protein)
chain: GEEKLKEAKKEAEKKLEELKKKGKEVGPEAVKIVEKAKERIEKKYKEAEKMKNKEAGALSFEEFAKDAIEAAKKQIEKLAKEKA
B9: design_376_bf9d4634-8475-4fdb-a175-1db49a23bdcd_2298_dldesign_0_cycle1_af2pred (protein)
chain: GLEEKAKKAVEKAKEYLKKAKAAMEKGDYKSALAYAEQAIHAATAAIKIAKEDPSLKELEEEAKKILEEAKKLLEEAEKKL
B10: design_376_bf9d4634-8475-4fdb-a175-1db49a23bdcd_2125_dldesign_0_cycle1_af2pred (protein)
chain: SPYQKKLEEEAEEIIARARKLAEEAREAAKKAGPKIKSLADEAISYAAIARSLARDGVKYGEKYLELAKEELAKAEELAKEAVKLAKE
B11: design_376_bf9d4634-8475-4fdb-a175-1db49a23bdcd_2363_dldesign_0_cycle1_af2pred (protein)
chain: AEEEAKQKELIKEMARHIQEAREYRNAAEKLPEKKEEYVKKALEHVEKALEAAEELIKNPKYKEYGEKGKKRAEEVRKKIEEVK
B12: design_376_bf9d4634-8475-4fdb-a175-1db49a23bdcd_2407_dldesign_0_cycle1_af2pred (protein)
chain: MEEEEKKKKEEAKKLAKELGNLLIEAFDADVEDEEKGEEKLKEAKKLAKELKKLDPELGKKAEKRIKRFEESMKIAKELKEK
B13: design_376_bf9d4634-8475-4fdb-a175-1db49a23bdcd_2272_dldesign_0_cycle1_af2pred (protein)
chain: AEEYLKEAKKYLEEAKKVAEKNPKAKPAYERGKKKYEEYLKKAKETGDYEEYAKKAYIAADQALEHAEFIAK
B14: design_596_3e5f537c-0703-45f0-993f-ff416531349a_512_dldesign_0_cycle1_af2pred (protein)
chain: DADTIRAASKALKAAGKDPKTAPLAKEAKEALFKGLEYENKDPKKAAEYYKKAAELLRKLAEKAEAKEELLKVAEELEKKAEELKKK
B15: design_596_3e5f537c-0703-45f0-993f-ff416531349a_338_dldesign_0_cycle1_af2pred (protein)
chain: GSMEEKKKKEVEEAEKEAEKILEKAKKEAEKAAKKSPAQAVEVALEALSELKYLGSKYPEKAEEFEKRGRELVEEYKKKAE
B16: design_596_3e5f537c-0703-45f0-993f-ff416531349a_508_dldesign_0_cycle1_af2pred (protein)
chain: KEKIQKEGLKEIEKIAEEGIKEAKKYAEEGKYEEAKKIAKEALEKMREKAKELGEKVGEEAQKQGAKIIQKAREELSEYVQKAKLKK
B17: design_596_3e5f537c-0703-45f0-993f-ff416531349a_566_dldesign_0_cycle1_af2pred (protein)
chain: DKLVEEAKKAAEEAEKLLDKAIKVSPKAAAEAATAYALYENALSAAESGSATEEEVKAQLEKGKEKLKKAKEIMKKEEEKK
B18: design_376_bf9d4634-8475-4fdb-a175-1db49a23bdcd_2229_dldesign_0_cycle1_af2pred (protein)
chain: MAEKIKKAITEAREKYADARGYAYAAKKDPKFLPEAVKAADAAAAAWEALAKLDPANKAIYDANAAKAKAIGDAAKAAL
B19: design_376_bf9d4634-8475-4fdb-a175-1db49a23bdcd_2428_dldesign_0_cycle1_af2pred (protein)
chain: MEEAIKKLKEIAKKLKELSKEAEKLAKEYPKVKNEALKVSGYAETAADQAESALKNKEKAAEAAKWAEKRLEKVEKDLKEVKKKAK
B20: design_376_bf9d4634-8475-4fdb-a175-1db49a23bdcd_2226_dldesign_0_cycle1_af2pred (protein)
chain: KYKEEAKKKTEEELEKAAKAVSKENAPKVEKVKKEALKALEEDFSKAAEIIRNFAKEEKENHDVVKKYAAKASEALYEARAAKEVEER
B21: design_376_bf9d4634-8475-4fdb-a175-1db49a23bdcd_2251_dldesign_0_cycle1_af2pred (protein)
chain: GAASAAEEAKGHAIAAEAYALSGKKKEEALEDAKKAGEYAKKATPEYQAAVKKLFEKKVERVKAKPESAETAEKMKALFEEVVA
B22: design_596_3e5f537c-0703-45f0-993f-ff416531349a_1302_dldesign_0_cycle1_af2pred (protein)
chain: KEKLIEEAKKEAKEVVEKAKAILKSKAKEGKLEEGIKEAANLLQEFQQKLTEISFENPEVKEDMEKIFKEARDELKAEIEAAKAA
B23: design_376_bf9d4634-8475-4fdb-a175-1db49a23bdcd_1954_dldesign_0_cycle1_af2pred (protein)
chain: MTAEEAIKKIEEAAEKASKELKEIGKKNPAVAAYAKAASERVKRRAKRAIKEIKEKGLTGVQAEGLAEAASYFAEDQAENAKKKAEEA
B24: design_596_3e5f537c-0703-45f0-993f-ff416531349a_46_dldesign_0_cycle1_af2pred (protein)
chain: KYKELLKKAKELYEKAIAAAGDPAKAAAELKKANAAFTDALAEARAESKENFKKVRKEYGELKAKYEAAKAAA
B25: design_596_3e5f537c-0703-45f0-993f-ff416531349a_73_dldesign_0_cycle1_af2pred (protein)
chain: AEKEKEAQKLLEEMVEYGEKKAKEAEKLNPKAGERIRRARERYEKYAKDPEKAKQYVEALKEYADHVVEAAKK
B26: design_596_3e5f537c-0703-45f0-993f-ff416531349a_1315_dldesign_0_cycle1_af2pred (protein)
chain: SITYKNKALAYLEAAKHALEVAKKNVGDLEKVKKAYEQAKKFVEKALEYASKVTPEFLAEAKAESEKILAEMEKVLKEAE
B27: design_596_3e5f537c-0703-45f0-993f-ff416531349a_232_dldesign_0_cycle1_af2pred (protein)
chain: LKAEAAEKSAEARELIAEAETLAKNIKNLSKEEAKEALKVAEEALKKAKEAAKLMAKVGEEELGKKLLERAKKAYKETKEAVKKKLK
B28: design_596_3e5f537c-0703-45f0-993f-ff416531349a_666_dldesign_0_cycle1_af2pred (protein)
chain: SEEGKKKVEEAKKRAEKAKKKAKEAIKKSKEEGKAAVYSLLGIAESFKLLAKAMAKTDPEAGKKIKEVAEEAEKKAKELLEEVEK
B29: design_596_3e5f537c-0703-45f0-993f-ff416531349a_1819_dldesign_0_cycle1_af2pred (protein)
chain: HAATVKAVAAEAKELAEEKIKAMKENAKDEEGIKLAVNSMKRFADNDAKLGPEAGAAAKAEYEKVEKAAKEIIKEAKA
B30: design_596_3e5f537c-0703-45f0-993f-ff416531349a_8_dldesign_0_cycle1_af2pred (protein)
chain: EEEEREKVIKKAKEVLDRNGKKALEYAKIVPEVAPEVEKTIKESRAEIEKAAGLSLEEAQKAAAAAVHKVQELRAEAYFLAEKKK
B31: design_596_3e5f537c-0703-45f0-993f-ff416531349a_1563_dldesign_0_cycle1_af2pred (protein)
chain: AEKHLKEAKKLAEEAKKLAEEAEKDPSTAPEKAKKAEEAARKAREEAKKAAEADPSVAPEAAKAAQEAYEARAVAEAVANRYLK
B32: design_376_bf9d4634-8475-4fdb-a175-1db49a23bdcd_2406_dldesign_0_cycle1_af2pred (protein)
chain: HMEELEKLLKEAEKAAKEAAEAYKKDPAEGKKWASKARDLSIEAISLDPSAYEKAKEIAEKVAEVDPEAGKKIKAILERTYEALKRA
B33: design_596_3e5f537c-0703-45f0-993f-ff416531349a_1289_dldesign_0_cycle1_af2pred (protein)
chain: MNDALAAESYGEGLVEDAEKEAKEAIEKGASPEELKKVAKKARERAERVRRYAERRAKEAENSEEVLAAGEKAVKKLEEIAKELEKAA
B34: design_596_3e5f537c-0703-45f0-993f-ff416531349a_642_dldesign_0_cycle1_af2pred (protein)
chain: SLEENYELAKRVAEAAKEAGKEAKKAGPELAPIGEKAEKEAKELLKEAELAYKDPSYIPEAGKEAQKALEAKAEADWAIAQYK
B35: design_596_3e5f537c-0703-45f0-993f-ff416531349a_1329_dldesign_0_cycle1_af2pred (protein)
chain: MEASEELRKAIKYARELGEKGTEEHKKLAAEAVFYASSDPEKAIALLKEVAKDPKVKELAEKAIEHIKKLAEL
B36: design_596_3e5f537c-0703-45f0-993f-ff416531349a_988_dldesign_0_cycle1_af2pred (protein)
chain: VEKVAKEAKKAAKEARKEAKKTKDGKAAQELLEAASEAEGYAILAEKDPKYAPKAKEAAKKAKELVEKVKKE
B37: design_596_3e5f537c-0703-45f0-993f-ff416531349a_466_dldesign_0_cycle1_af2pred (protein)
chain: EEERTKLIKEASDLRREAIALLREAGKAADPATAGAAVFAIPDLEAFTAAAAAAAKAYPELAATWEAAAAKATASHAAVEKAEKL
B38: design_596_3e5f537c-0703-45f0-993f-ff416531349a_1299_dldesign_0_cycle1_af2pred (protein)
chain: MSKKLTEALSAFNKAAAAAAKLIDEEAKKDPKKAAEVKKLLAKAVYEIDNPEKAAAYLEAAAKAATDAATKAELNAAAAEAKKLGEL

molecular target: VTCN1, Q7Z7D3
Sequence (Q7Z7D3 whole entry): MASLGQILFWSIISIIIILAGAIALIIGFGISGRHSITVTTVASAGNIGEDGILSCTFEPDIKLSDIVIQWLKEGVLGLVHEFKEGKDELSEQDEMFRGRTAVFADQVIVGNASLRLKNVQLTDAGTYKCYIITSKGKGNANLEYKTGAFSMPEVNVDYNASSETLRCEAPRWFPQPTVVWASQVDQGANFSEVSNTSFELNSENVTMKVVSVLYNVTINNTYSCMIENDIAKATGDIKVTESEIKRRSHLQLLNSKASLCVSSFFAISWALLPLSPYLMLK

Binding in a display sort, inactive:
B1 not found, B2 not found, B3 not found, B4 not found, B5 not found, B6 not found, B7 not found, B8 not found, B9 not found, B10 not found, B11 not found, B12 not found, B13 not found, B14 not found, B15 not found, B16 not found, B17 not found, B18 not found, B19 not found, B20 not found, B21 not found, B22 not found, B23 not found, B24 not found, B25 not found, B26 not found, B27 not found, B28 not found, B29 not found, B30 not found, B31 not found, B32 not found, B33 not found, B34 not found, B35 not found, B36 not found, B37 not found, B38 not found
